Among the data in PubChem BioAssay (NCI) are growth values, retold here.

Holding throughout (test): NCI-60 one-dose screen, 48 h (100 = growth as untreated, 0 = no growth, -100 = all killed)
Common to all, as to conditions: 10 µM unless noted

Assay [1] deals with SR leukemia.
Assay [2] relates to RPMI-8226 leukemia.
Assay [3] has as its system OVCAR-8 ovarian.
For assay [4], the system named is OVCAR-5 ovarian.
In assay [5] the test system is OVCAR-4 ovarian.
Assay [6] concerns SK-OV-3 ovarian.
The subject of assay [7] is OVCAR-3 ovarian.
The test system of assay [8] is HS 578T breast.
In assay [9] the test system is NCI/ADR-RES ovarian.
The subject of assay [10] is IGROV1 ovarian.

The structures appear in SMILES notation. Compounds without any hit were thinned out: in the full panel of roughly 83,000, 20% have a hit.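 A percent growth of 40 corresponds to 60% growth inhibition; 0 means no net growth; -100 means all cells died. Active threshold: below 10.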 Unmarked numbers belong to inactive results. Calls of active or inactive are those of the source.

With `Cn1ccc(=O)c(C(=O)Nc2nsc3ccc([N+](=O)[O-])cc23)c1`, the growth in [1] was 55.9%; in [2], 61.6%; in assay [3], 59.3%; in assay [4], 84%; in assay [5], 53.4%; in assay [6], 30.8%. In addition, the growth in assay [7] is 75.6%; in assay [8] it was 54.7%; in assay [9] it was 68%.
`COc1ccc(-c2ccc(=O)oc2-c2cc(OC)c(OC)c(OC)c2)cc1O`: the growth is 0.907% (active) in [1]; 9.69% (active) in assay [2]; 14.2% in [3]; 22.8% in [4]; 39.8% in [5]; 25.9% in assay [6]. Besides, the values for the growth in assay [7] and in assay [9] were -72.7% (active) and 12.9%, respectively.
Consider `CC1CN(S(=O)(=O)c2oc(-c3ccc(Cl)cc3)nc2C#N)CC(C)O1` (stereo not given), for which the growth in [1] is -12.9% (active); in assay [2] it was 24.2%; in assay [3], 54.6%; in assay [4], 100%; in [5], 92.4%; in assay [6] it was 99.9%. Also, the growth was 34.4% in assay [7], 98.7% in [8] and 101% in assay [9].
Consider `N#Cc1c(-c2ccccc2)cc(-c2ccc(Nc3nc(Nc4ccc(Cl)cc4)nc(Nc4ccc(Cl)cc4)n3)cc2)nc1N`, for which the growth in assay [1] was -30.8% (active); in assay [2], -45.4% (active); in assay [3] it was 32.6%; in assay [4] it was 63.2%; in [5], -15.2% (active); in assay [10] it was -8.08% (active). Further, the growth is -54% (active) in [7], 14.4% in [8] and 53.2% in [9].
For the molecule `CCCn1cc2c(=O)nc3sc(Cc4ccccc4)c(C)n3c2n1`, the growth is 73.8% in assay [1]; 99.5% in assay [2]; 91.8% in assay [3]; 111% in [4]; 99% in assay [5]; 105% in assay [10]. Further, the growth was 99.3% in [7], 99.5% in assay [8] and 96.7% in assay [9].
Regarding `CC1=NC2=Nn3c(c4cnn(-c5ccccc5)c4n/c3=N\N)NN2C(c2ccccc2)=C1`, the growth in [1] is 99.6%; in assay [2], 98.3%; in assay [3] it was 101%; in [5], 94.7%; in assay [10], 61.8%; in [7], 90.2%. For the same molecule, the growth was 80.5% in assay [8] and 97.5% in [9].
In the case of `Clc1cccc(Nc2ncnc3ccc(-c4cnc5[nH]ccc5c4)cc23)c1`, the growth in assay [1] was 60%; in [2], 60%; in assay [3] it was 68.2%; in assay [5] it was 85%; in assay [6] it was 71.1%; in assay [10] it was 25.1%. For the same molecule, the growth in assay [7] was 64.6%; in assay [8] it was 81.4%; in assay [9], 77%.
Turning to `O=CN1N=C(c2cccc(Nc3ccnc4cc(Cl)ccc34)c2)CC1c1ccccc1` (stereo not given), the growth in [1] is 9.69% (active); in assay [2], 27.7%; in assay [3], 38%; in assay [5], 41.2%; in [6] it was 8.25% (active); in assay [10], 28.9%. The growth in assay [7] was -12.9% (active); in assay [8] it was 1.24% (active); in assay [9] it was 3.37% (active).
